Measurements: article PMC9838217, “Structure of SALL4 zinc finger domain reveals link between AT-rich DNA binding and Okihiro syndrome”
Changes are numbered by the printed parent chain.

What was measured:
Assay in all cases: HT-SELEX; high values mean tight binding
Conditions in all cases: protein: recombinant; vector His6-GST; dsDNA, one strand shown
SALL4 ZFC4 WT (HT-SELEX) = target: T1, SALL4 ZFC4 WT (HT-SELEX) (Mus musculus, UniProt Q8BX22 870-940)
T1 sequence: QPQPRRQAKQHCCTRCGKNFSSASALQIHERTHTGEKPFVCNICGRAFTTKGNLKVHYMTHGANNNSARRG
In short: (§1)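 A 100 µl reaction of 10 mM Tris–HCl pH 7.5, 50 mM NaCl, poly(dI-dC) and DTT held purified recombinant mouse SALL4 zinc finger cluster 4 (residues 870–940, 1 µg) and library DNA (1.5 µg first cycle, 200 ng later) for 10 min at room temperature. Complexes captured on Ni2+ beads were washed, PCR-amplified and reselected for up to 6 cycles, in triplicate, then MiSeq-sequenced and scanned for 6-mers. Binding signal is the read fraction of each canonical k-mer expressed as fold change over the initial random library.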

[1] = target: T2, SALL4 ZFC4 R900W (HT-SELEX) (Mus musculus, UniProt Q8BX22 870-940, R900W)
T2 sequence: T1 sequence with R31W
In short: as §1

[2] = target: T3, SALL4 ZFC4 G921D (HT-SELEX) (Mus musculus, UniProt Q8BX22 870-940, G921D)
T3 sequence: T1 sequence with G52D
In short: as §1

Sequence | binding signal (SALL4 ZFC4 WT (HT-SELEX)) [fold-change vs cycle 0] | binding signal [1] [fold-change vs cycle 0] | binding signal [2] [fold-change vs cycle 0]
GTACAC | 0.768 ± 0.0559 | 0.868 ± 0.0144 | 0.9395 ± 0.00736
CTGGTA | 0.8022 ± 0.00263 | 0.908 ± 0.0333 | 0.954 ± 0.0144
TACGTA | 1.26 ± 0.0297 | 1.33 ± 0.109 | 1.23 ± 0.0963
CAGGAC | 0.423 ± 0.0322 | 0.487 ± 0.0192 | 0.578 ± 0.0205
CTTAAG | 1.38 ± 0.0318 | 1.56 ± 0.0368 | 1.46 ± 0.11
AATGAG | 1.36 ± 0.0386 | 1.5 ± 0.047 | 1.41 ± 0.0472
ATTAAC | 2.04 ± 0.0632 | 2.1 ± 0.104 | 1.83 ± 0.178
AAAAAG | 1.57 ± 0.0619 | 1.68 ± 0.0943 | 1.52 ± 0.129
CAACGG | 0.353 ± 0.0289 | 0.419 ± 0.0235 | 0.526 ± 0.0596
CATCGG | 0.364 ± 0.0112 | 0.442 ± 0.0135 | 0.568 ± 0.0586
CCTCAA | 0.759 ± 0.0289 | 0.864 ± 0.0329 | 0.951 ± 0.0279
CATGGG | 0.477 ± 0.0485 | 0.543 ± 0.0349 | 0.645 ± 0.0616
ACACAA | 1.07 ± 0.0495 | 1.2 ± 0.0676 | 1.19 ± 0.0605
AGAGCT | 0.658 ± 0.0205 | 0.784 ± 0.026 | 0.8909 ± 0.00859
GTAGGA | 0.827 ± 0.0404 | 0.946 ± 0.029 | 0.948 ± 0.0466
CTCCAG | 0.482 ± 0.0297 | 0.584 ± 0.0424 | 0.667 ± 0.0339
ATATCG | 1.31 ± 0.0501 | 1.15 ± 0.0369 | 1.194 ± 0.00992
CTAGGA | 0.873 ± 0.029 | 0.993 ± 0.0392 | 0.975 ± 0.0202
ATGTTC | 1.28 ± 0.0355 | 1.37 ± 0.0462 | 1.36 ± 0.0792
CAAATC | 1.1 ± 0.0172 | 1.18 ± 0.0162 | 1.21 ± 0.0283

Sequence | binding signal (SALL4 ZFC4 WT (HT-SELEX)) [fold-change vs cycle 0] | binding signal [1] [fold-change vs cycle 0] | binding signal [2] [fold-change vs cycle 0]
CACGAG | 0.41 ± 0.0151 | 0.496 ± 0.0211 | 0.599 ± 0.0729
CGATAC | 0.695 ± 0.052 | 0.793 ± 0.033 | 0.902 ± 0.0425
CACATC | 0.757 ± 0.0342 | 0.861 ± 0.0321 | 0.929 ± 0.0433
ACCACT | 0.783 ± 0.0402 | 0.885 ± 0.0293 | 0.93 ± 0.0313
CACCTC | 0.511 ± 0.0163 | 0.563 ± 0.0344 | 0.689 ± 0.0609
ATTTTG | 1.66 ± 0.083 | 1.5 ± 0.0395 | 1.44 ± 0.0553
ATTACA | 2.21 ± 0.144 | 2.06 ± 0.11 | 1.82 ± 0.177
GAAGCA | 0.667 ± 0.0348 | 0.784 ± 0.0247 | 0.88 ± 0.0121
ATGTTG | 1.2 ± 0.026 | 1.29 ± 0.0687 | 1.28 ± 0.0984
AAGATT | 2.05 ± 0.0988 | 2.08 ± 0.121 | 1.88 ± 0.183
GACCTC | 0.415 ± 0.0384 | 0.51 ± 0.0119 | 0.644 ± 0.0572
ATCAAT | 2.28 ± 0.171 | 2.07 ± 0.0713 | 1.9 ± 0.133
AAACTC | 1.19 ± 0.0627 | 1.3 ± 0.0461 | 1.28 ± 0.0858
CAACAA | 1.1 ± 0.0197 | 1.21 ± 0.0488 | 1.2 ± 0.0481
CCAGAC | 0.368 ± 0.0286 | 0.471 ± 0.0141 | 0.553 ± 0.0511
TACTAA | 2.076 ± 0.0175 | 2.12 ± 0.0758 | 1.87 ± 0.135
ACACCC | 0.416 ± 0.0284 | 0.506 ± 0.0389 | 0.581 ± 0.0534
CTTCGA | 0.707 ± 0.0176 | 0.789 ± 0.0144 | 0.875 ± 0.0344
AGCTCC | 0.365 ± 0.00759 | 0.455 ± 0.0186 | 0.588 ± 0.0519
AAAATG | 1.68 ± 0.0946 | 1.56 ± 0.0588 | 1.46 ± 0.0958

Sequence | binding signal (SALL4 ZFC4 WT (HT-SELEX)) [fold-change vs cycle 0] | binding signal [1] [fold-change vs cycle 0] | binding signal [2] [fold-change vs cycle 0]
AAGAGA | 1.45 ± 0.0335 | 1.67 ± 0.0544 | 1.48 ± 0.103
ACTTAG | 1.38 ± 0.0593 | 1.56 ± 0.0417 | 1.42 ± 0.0798
ACTATC | 1.35 ± 0.0436 | 1.45 ± 0.0712 | 1.39 ± 0.1
CTCAAC | 0.775 ± 0.0132 | 0.9089 ± 0.00888 | 0.928 ± 0.0107
CCCAAA | 0.588 ± 0.013 | 0.653 ± 0.0116 | 0.729 ± 0.0699
CTGCTC | 0.36 ± 0.0162 | 0.436 ± 0.00828 | 0.567 ± 0.028
ACAGTA | 1.35 ± 0.0516 | 1.47 ± 0.111 | 1.37 ± 0.127
TAGAAA | 2.03 ± 0.103 | 1.91 ± 0.061 | 1.69 ± 0.141
CTAGAA | 1.25 ± 0.0695 | 1.37 ± 0.0276 | 1.3 ± 0.11
GCATCA | 0.645 ± 0.017 | 0.724 ± 0.00868 | 0.83 ± 0.0436
AACCCG | 0.371 ± 0.0321 | 0.432 ± 0.0178 | 0.538 ± 0.0569
AAATAC | 1.75 ± 0.12 | 1.68 ± 0.0912 | 1.59 ± 0.0866
GCTACA | 0.6 ± 0.0288 | 0.67 ± 0.0106 | 0.752 ± 0.0182
GCACAA | 0.447 ± 0.00967 | 0.507 ± 0.00524 | 0.634 ± 0.0509
GAATCC | 0.85 ± 0.00926 | 0.935 ± 0.0194 | 0.989 ± 0.0139
GCGAAA | 0.363 ± 0.0241 | 0.395 ± 0.00888 | 0.534 ± 0.0715
AGTAAT | 2.39 ± 0.144 | 2.3 ± 0.183 | 1.99 ± 0.219
ATCCAT | 1.62 ± 0.0994 | 1.54 ± 0.0869 | 1.44 ± 0.0984
ACGTGA | 0.774 ± 0.0226 | 0.876 ± 0.021 | 0.931 ± 0.0233
CCATGC | 0.345 ± 0.0259 | 0.399 ± 0.0174 | 0.514 ± 0.0663
